Hits are enriched below; roughly 1.6% of the tested compounds scored in any of these assays.
KCNQ2 inh = inhibitors of rat KCNQ2 potassium channel. O88943. CHO-K1 KCNQ2, FluxOR thallium flux, 20 min; hits give low values. B-score at 10 µM. actives 1.1% (n = 310,000). AID 2156;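 active = fluorescence ratio B-score at most minus 3 library SDs, with starting brightness B-score within 2 library SDs, cut at about -5.5 in these data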
Target sequence (O88943 whole entry, looked up): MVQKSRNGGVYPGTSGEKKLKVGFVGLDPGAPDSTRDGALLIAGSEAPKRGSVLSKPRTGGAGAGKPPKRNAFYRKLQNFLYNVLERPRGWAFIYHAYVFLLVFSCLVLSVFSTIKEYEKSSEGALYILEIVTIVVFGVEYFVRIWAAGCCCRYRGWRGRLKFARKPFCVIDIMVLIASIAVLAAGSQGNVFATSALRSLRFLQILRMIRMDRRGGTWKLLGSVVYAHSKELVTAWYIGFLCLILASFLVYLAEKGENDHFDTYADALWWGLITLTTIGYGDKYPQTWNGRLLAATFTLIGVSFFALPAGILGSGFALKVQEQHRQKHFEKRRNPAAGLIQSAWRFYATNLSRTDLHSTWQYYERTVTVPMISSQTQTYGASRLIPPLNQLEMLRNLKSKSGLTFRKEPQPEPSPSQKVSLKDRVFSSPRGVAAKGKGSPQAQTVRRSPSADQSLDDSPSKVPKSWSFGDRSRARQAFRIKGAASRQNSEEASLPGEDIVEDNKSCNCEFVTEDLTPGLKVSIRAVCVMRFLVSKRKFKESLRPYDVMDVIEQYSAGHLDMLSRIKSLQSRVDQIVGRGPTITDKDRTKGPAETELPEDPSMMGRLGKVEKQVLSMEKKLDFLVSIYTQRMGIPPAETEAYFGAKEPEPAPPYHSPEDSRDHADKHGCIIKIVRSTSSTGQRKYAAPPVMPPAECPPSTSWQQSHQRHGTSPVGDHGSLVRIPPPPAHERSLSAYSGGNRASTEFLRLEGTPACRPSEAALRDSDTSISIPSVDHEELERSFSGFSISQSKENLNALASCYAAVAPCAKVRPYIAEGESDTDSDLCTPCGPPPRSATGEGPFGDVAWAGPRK
KCNQ2 pot = KCNQ2 (rat) channel potentiation; O88943; AID 2239; B-score at 10 µM; actives 0.54% (n = 310,000); CHO-K1 KCNQ2, FluxOR thallium flux fluorescence; hits give high values;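 active = fluorescence ratio B-score at least 3 SD of library B-scores, with initial fluorescence B-score within 3 of them, cut at about 5.3 in these data; same plate scores as AID 2156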;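 note: B-score of peak minus minimum over baseline fluorescence ratio after K+ and Tl+ stimulus; positive B-score means potentiation of KCNQ2 with more thallium influx and brighter signal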
* = called active by the depositor; i = inactive; . = not tested or not shown.

SMILES | KCNQ2 inh | KCNQ2 pot
CC(NC(=O)C1CCC(CNS(=O)(=O)c2ccccc2)CC1)c1ccc2c(c1)OCCO2 (configuration not stated) | i | 0.56
COc1ccc(N(C)C(=O)c2cn(C)c(=O)c3cc(OC)c(OC)cc23)cc1 | i | .
c1ccc(N/N=C(\Cc2ncc[nH]2)c2ccccc2)cc1 | i | .
CCN(CC)c1ccc(/C=N/N2CCN(Cc3ccccc3Cl)CC2)c(O)c1 | i | .
COc1ccc(/C=N/NC(=O)c2cc3c(ccc4ccccc43)o2)c(OC)c1 | -6.3* | -6.3
Cc1ccc2c(CC(=O)N(C)c3c(N)n(Cc4ccccc4)c(=O)[nH]c3=O)coc2c1 | i | .
O=C(O)c1sccc1Oc1ccc(NS(=O)(=O)c2ccccc2)cc1 | i | 0.19
CCCCc1cc(=O)oc2cc(OC(C)C(=O)NCC3CCC(C(=O)O)CC3)c(Cl)cc12 (configuration not stated) | i | 0.93
CCC(C)NC(=O)CSc1nnc(-c2cc(OC)c(OC)c(OC)c2)c(-c2cc(OC)c(OC)c(OC)c2)n1 (configuration not stated) | i | .
COc1ccc(C(=O)CSc2nc3ccc([N+](=O)[O-])cc3[nH]2)cc1 | i | .
CC(=O)c1ccc2c(c1)C1C=CCC1C(c1cc3c(cc1Br)OCO3)N2 (configuration not stated) | -7.4* | -7.4
CC(C)[C@H](NC(=O)NCc1ccc(F)cc1)C(=O)O | i | 0.95
CC12CCC(=O)N1C(C(=O)Nc1ccc(Cl)c(S(=O)(=O)N3CCCCC3)c1)CS2 (configuration not stated) | -6.1* | -6.1
O=c1c2ccccc2nc(SCc2ccccc2Cl)n1Cc1ccccc1 | i | .
COC1=CC(=O)C(O)=C(CCCCCCC/C=C/CCCCCCCC2=C(O)C(=O)C=C(OC)C2=O)C1=O | -6.6* | -6.6
S=c1[nH]nc(-c2ccccn2)n1/N=C/c1ccc(-c2ccccc2Br)o1 | i | .
Cc1ccc(Cc2nc3ccccc3[nH]2)cc1 | i | .
O=C(Nc1ccccc1N1CCCCC1)c1ncoc1-c1cccc(F)c1 | -5.8* | -5.8
Cc1cc(C)cc(N(CC(=O)NC(C)C)C(=O)CCC(=O)Nc2ccccn2)c1 | i | 0.7
Cc1ccc(-c2cccc(C(=O)NCCc3ccccc3)n2)c2ccccc12 | -6.3* | -6.3
O=C(c1cnn2c(C(F)(F)F)cc(-c3ccco3)nc12)N1CCc2ccccc2C1 | -7* | -7
C=CCn1c(C(C)NC(=O)C(C)(C)C)nc2ccccc21 (configuration not stated) | -6.6* | -6.6
Cc1c(NC(=O)c2ccc3c(c2)OCO3)c(=O)n(-c2ccccc2)n1C | i | .
CC1=NN(C(=O)c2ccc(Cn3nc(C)c(Br)c3C)cc2)C(O)(C(F)(F)F)C1 (configuration not stated) | i | 13*
Cc1ccc(NC(=S)N2CCC(NC(=O)c3ccc(C)cc3)CC2)cc1 | i | .
SMILES | KCNQ2 inh | KCNQ2 pot
Cc1cc(Cl)ccc1OCC(=O)Nc1ccccc1N1CCOCC1 | i | .
CCN(CC)C(=S)NC(=O)c1ccc(Cl)cc1Cl | i | 4.2
Fc1ccc(Oc2ccnc(Cl)n2)c(Cl)c1 | i | .
CCc1cccc2c1Sc1ccccc1CC2N1CCNCC1 (configuration not stated) | i | .
COc1ccc(OC)c(C(=O)NC(CC(N)=O)c2ccc(NC(C)C)c([N+](=O)[O-])c2)c1 (configuration not stated) | -9.6* | -9.6
COCc1cc(Sc2ccc(Br)cc2)nc(-c2ccccc2)n1 | i | .
O=C(NC(=S)N1CCc2ccccc21)C1CCC1 | i | 0.25
COC(=O)c1cc(-c2cccc(OC)c2)c2c(=O)[nH]c(=O)n(C)c2n1 | i | 1
Cc1ccc(NC(=O)C2C3/C=C\CCCCC32)cc1 (configuration not stated) | i | 1.7
Cc1cc(C)cc(C(=O)O/N=C(\N)c2ccc(Br)cc2)c1 | -6.8* | -6.8
O=C(Nc1cccc2c1CCCC2)c1ccccc1Cl | i | 0.46
CCN(c1ccccc1)S(=O)(=O)c1ccc2ccccc2c1 | i | .
Cc1ccc(C(=O)N2CCC3(CC2)Oc2ccc(Cl)cc2C(=O)C32CC(c3cccnc3)=NO2)s1 (configuration not stated) | i | .
Cc1csc(NC(=O)CSC2=NS(=O)(=O)c3ccccc3N2)n1 | i | .
COc1cccc(NC(=O)c2cccs2)c1 | i | 1.9
FC(F)(F)c1ccc(C2[C@H]3CN(Cc4cccnc4)[C@H](c4ccccc4)C34CC2(c2cccnc2)C4)cc1 (some centres not stated) | -7.2* | -7.2
O=C(OCC(=O)N1CCN(C(=O)c2ccco2)CC1)c1cc(-c2cccc(Br)c2)nc2ccccc12 | -7* | -7
Cc1cccc(C(=O)NC(=S)NNC(=O)c2cccs2)c1 | i | 8.2*
CCC(C(=O)NCCc1c[nH]c2ccc(C)cc12)c1ccccc1 (configuration not stated) | i | .
CN(CC(=O)Nc1ccccc1Oc1ccccc1)Cc1ccccc1F | i | .
Oc1cccc(Nc2nc(NCC3CCCO3)c3ccccc3n2)c1 (configuration not stated) | i | .
CC(Sc1nc2cc([N+](=O)[O-])ccc2n1-c1ccc(F)cc1)C(=O)NCc1ccc2c(c1)OCO2 (configuration not stated) | -8* | -8
CCN(CCn1cccn1)C(=O)C1CCC(=O)N(CCc2cccc(F)c2)C1 (configuration not stated) | i | .
COc1cc2c(c3oc(-c4ccccc4)cc(=O)c13)C=CC(C)(C)O2 | -6* | -6
COc1ccccc1N1CCN(C(=O)C(C)CS(=O)(=O)c2ccc3c(c2)NC(=O)CS3)CC1 (configuration not stated) | i | .
SMILES | KCNQ2 inh | KCNQ2 pot
Cc1cccc2[nH]c(CN(C)Cc3nc(CC4CC4)no3)nc12 | i | .
CCN(CC)c1ccc(/C=N/N2CCN(Cc3ccc(C)cc3)CC2)c(O)c1 | -6.2* | -6.2
Cc1ccc(NC(=O)c2cccc(C(=O)Nc3ccc(C)c(C)c3)n2)cc1C | -6.4* | -6.4
COc1cccc(-c2nc(N3CCCCC3C)c3ccccc3n2)c1O (configuration not stated) | -6.8* | -6.8
Cc1ccccc1Nc1nc(N)nc(CSCC(=O)Nc2cccc(Br)c2)n1 | i | 27*
Cc1cc(NC(=O)C(C)SCC(=O)OCc2ccc([N+](=O)[O-])cc2)no1 (configuration not stated) | i | 0.13
Cc1ccc(C(=O)Oc2cccnc2)cc1[N+](=O)[O-] | i | 6.1*
Cc1ccccc1N(CC(=O)NC1CCCC1)C(=O)c1oc(C(C)(C)C)cc1C | i | .
O=C(c1ccco1)N1CCCN(Cc2nc(-c3ccc4c(c3)OCO4)no2)CC1 | i | 1.6
O=S(=O)(/N=C(/Nc1cccc2ccccc12)c1ccccc1)c1ccc(F)cc1 | i | .
CC(Cc1ccc(Cl)cc1)N1CCC(n2nccc2NC(=O)C2CCCC2)CC1 (configuration not stated) | i | 0.54
CC1=C(C#N)C(=O)N(C2CCS(=O)(=O)C2)C(=O)/C1=C\c1ccco1 (configuration not stated) | i | .

Assay outcomes: PubChem, Johns Hopkins Ion Channel Center
